# Assay results published in PubChem BioAssay.
# Assay: small-molecule microarray binders of probe aNog, primary screen, biochemical, biotinylated probe, 635/667 nm fluorescence (AID 1115);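 note: probe is biotinylated aNog protein used at 0.15 µg/mL for 1 h at 4 C; z-score combines 667 nm fluorescence of each spot with its signal to noise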
# Details: higher = more signal
row,SMILES,composite z-score
1,O=C1C[C@@H](O)[C@@H](O)[C@@H]2[C@@H]3C(=O)N(c4ccc(F)cc4F)C(=O)[C@@H]3CC[C@H]12,-0.213
2,Cc1cc(C)c(-c2cc([C@H](C)ON=C[C@@H](C)[C@H](OCc3ccccc3)C(C)C)on2)c(C)c1,-0.168
3,CCN1C(=O)[C@H]2[C@H]3[C@H](O)[C@H](O)CC(=NOCC=C(C)CCC=C(C)C)[C@@H]3CC[C@H]2C1=O,-0.158
4,CC(CCC(=O)OC[C@H]1O[C@H](C#Cc2ccccc2)C=C[C@@H]1Oc1ccc(C)cc1)=NOC[C@@H](C)[C@H](OCc1ccccc1)C(C)C,-0.902
5,CCOC(=O)CCN1C(=O)[C@H]2[C@H]3[C@H](O)[C@H](O)CC(=NO[C@@H]4O[C@H](CO)[C@@H](O)[C@H](O)[C@H]4O)[C@H]3CC[C@H]2C1=O,-0.0309
6,CC1(C)O[C@H]2OC([C@H](O)CON3C(=O)c4ccccc4C3=O)[C@H](O)[C@H]2O1 (stereo partly specified),-0.218
7,CC(CCN1CCc2nc(-c3ccccc3)c(-c3ccccc3)cc2C1)=NO[C@H](C)c1cn([C@H](CO)Cc2ccccc2)nn1,-0.0309
8,CON=C(C)CCN1CCCc2nc(C)c(C)cc21,0.177
9,CC(=O)OC[C@H]1O[C@@H](ON=C(C)CCC(=O)OC[C@H]2O[C@H](C#Cc3ccccc3)C=C[C@@H]2Oc2ccc(C)cc2)[C@H](OC(C)=O)[C@@H](OC(C)=O)[C@@H]1OC(C)=O,-0.156
10,CCN1C(=O)[C@H]2[C@H]3[C@H](O)[C@H](O)CC(=NO[C@H](C)c4cn([C@H](CO)Cc5ccccc5)nn4)[C@@H]3CC[C@H]2C1=O,0.202
11,CC(=O)OC[C@H]1O[C@@H](ON=C(C)C)[C@H](OC(C)=O)[C@@H](OC(C)=O)[C@@H]1OC(C)=O,-0.345
12,CC(C)CON=C1C[C@@H](O)[C@@H](O)[C@@H]2[C@@H]3C(=O)N(c4ccc(F)cc4F)C(=O)[C@@H]3CC[C@@H]12,-0.0563
13,C=C(C)C(=O)OC[C@H]1CN2[C@@H](CC[C@@H](C)[C@@H]2c2ccc(Br)cc2)C(=O)O1,-0.353
14,CC(CCN1CCCc2nc(C)c(C)cc21)=NOC[C@@H](O)COCc1ccco1,1.75
15,O=C1C=C[C@@H](O)[C@@H]2[C@@H]3C(=O)N(Cc4ccc5c(c4)OCO5)C(=O)[C@@H]3CC[C@@H]12,-0.238
16,CC(C)(C)N1C(=O)[C@H]2[C@H]3[C@H](O)[C@H](O)CC(=NOC[C@@H](O)COCc4ccco4)[C@@H]3CC[C@H]2C1=O,-0.0733
17,C=CC[C@@H]1C=CC(ON=C(C)C)[C@@H](CO)O1 (stereo partly specified),-0.303
18,CCC1=NOC(CCC2CC(OC(=O)NCc3cccc4c3OCO4)CC3(CCCC(COC(=O)NCCc4ccc(Cl)cc4)O3)O2)C1 (stereo unspecified),-0.402

row,SMILES,composite z-score
1,C#CCCCON=C1C[C@@H](O)[C@@H](O)[C@@H]2[C@@H]3C(=O)N(C4CCCCC4)C(=O)[C@@H]3CC[C@@H]12,-0.494
2,CC(=O)OC[C@H]1O[C@H](CC=NOC[C@@H](O)COCc2ccco2)C=C[C@@H]1OC(C)=O,-0.498
3,CC(C)=NOC(C)CN1CCCc2nc(C)c(C)cc21 (stereo unspecified),-0.0809
4,CCOC(=O)[C@H](Cc1ccccc1)NC(=O)CCC1CC(OC(=O)NCc2cccc3ccccc23)CC2(CCCC(COC(=O)NCC3CCCCC3)O2)O1 (stereo partly specified),-0.142
5,O=C1C[C@H](c2ccccc2)[C@H](c2ccc(Br)cc2)O1,-0.35
6,COC(=O)[C@H](C)NC(=O)CCC1CC(OC(=O)NCCc2ccc(F)cc2)CC2(CCCC(COC(=O)NCC3CCCCC3)O2)O1 (stereo partly specified),0.144
7,CN1CCc2nc(-c3ccccc3)c(-c3ccccc3)cc2C1,-0.287
8,CC#CCOCCC=C1c2ccccc2[C@@H](OC)[C@@H]1C,-0.209
9,C#CCCCON=C1C[C@@H](O)[C@@H](O)[C@@H]2[C@@H]3C(=O)N(C[C@@H]4CCCO4)C(=O)[C@@H]3CC[C@H]12,-0.462
10,O=C1[C@H]2[C@H]3[C@H](O)[C@H](O)CC(=NO[C@@H]4O[C@H](CO)[C@@H](O)[C@H](O)[C@H]4O)[C@H]3CC[C@H]2C(=O)N1c1ccc(F)cc1F,-0.273
11,CCCNC(=O)OC[C@H]1O[C@H](CCON=C2C[C@@H](O)[C@@H](O)[C@@H]3[C@@H]4C(=O)N(CC)C(=O)[C@@H]4CC[C@@H]23)C=C[C@@H]1Oc1ccc(OC)cc1,0.084
12,CC(C)=CCCC(C)=CCON=C1C[C@@H](O)[C@@H](O)[C@@H]2[C@@H]3C(=O)N(c4cccc(Oc5ccccc5)c4)C(=O)[C@@H]3CC[C@H]12,-0.0129
13,COc1ccc(OC[C@@H](CO)OC)cc1,-0.0448
14,COc1ccc(OC[C@H]2CN3[C@@H](CC[C@@H](C)[C@@H]3c3ccc(Br)cc3)C(=O)O2)cc1,0.0121
15,Cc1ccc(S(=O)(=O)N[C@@H]2COC(=O)CC=C[C@@H](C)[C@H](NS(=O)(=O)c3ccc(C)cc3)COC(=O)[C@H](C)NC(=O)CC=C[C@H]2C)cc1,0.122
16,CC(C)CON=C1C[C@@H](O)[C@@H](O)[C@@H]2[C@@H]3C(=O)N(C(C)(C)C)C(=O)[C@@H]3CC[C@@H]12,-0.158
17,CCOC(=O)CCN1C(=O)[C@H]2[C@H]3[C@H](O)[C@H](O)CC(=O)[C@@H]3CC[C@H]2C1=O,-0.252
18,CCOC(=O)[C@H](CC(C)C)NC(=O)CCC1CC(OC(=O)NCc2ccc3c(c2)OCO3)CC2(CCCC(COC(=O)NCCC(C)C)O2)O1 (stereo partly specified),-0.295
